# Source: PubChem BioAssay (Broad Institute)
# C diff growth – inhibitors of Clostridium difficile growth | growth activity, negative = inhibition, % at 16 µg/mL (by protocol) | Clostridium difficile clinical isolate growth, OD600, 24 h; hits give low values | actives 0.25% (n = 86,000) | AID 1259249;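 active = mean growth activity at or below -80% and every replicate also at or below -80%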;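 also: 0% = DMSO wells and -100% = levofloxacin 16 µg/mL wells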
# An asterisk follows results filed as active; ! = a repeat was not active. The full list was thinned out, with hits kept by preference.
SMILES,C diff growth
C[C@@H]1CN([C@@H](C)CO)C(=O)c2cccc(NC(=O)Nc3ccc(C(F)(F)F)cc3)c2O[C@@H]1CN(C)Cc1ccc(Oc2ccccc2)cc1,-96.3*
C[C@H]1CN([C@@H](C)CO)S(=O)(=O)c2ccc(C3=CCCCC3)cc2O[C@@H]1CN(C)C(=O)Cc1ccncc1,-0.5
O=C(C[C@H]1CC[C@H]2[C@@H](COC[C@H](O)CN2C(=O)Nc2ccc(C(F)(F)F)cc2)O1)NCC1CCCCC1,-41.6
COc1ccc(NC(=O)N2CC[C@H]3[C@@H]2c2cc(Br)ccc2N(C)[C@H]3CO)cc1,-98.5*
COc1ccc(NC(=O)Nc2ccc3c(c2)C(=O)N([C@@H](C)CO)C[C@@H](C)[C@H](CN(C)Cc2ccc(C(F)(F)F)cc2)OCCCC[C@@H](C)O3)cc1,7.4
CN1C(=O)c2cc(NC(=O)C3CC3)ccc2OC[C@H]2O[C@H](CC(=O)NCC3CCCCC3)CC[C@@H]21,-1.5
CC=Cc1ccc2n(c1=O)C[C@H]1[C@H](CO)[C@@H](C(=O)Nc3ccc(-c4ccccc4)cc3)[C@@H]2N1CC (mixture of isomers),3.6
C[C@@H]1CN([C@H](C)CO)C(=O)c2cc(NC(=O)Cc3ccccc3)ccc2O[C@@H](C)CCCCO[C@H]1CN(C)C(=O)Nc1cccc2ccccc12,-2.1
COCCNC(=O)C[C@@H]1CC[C@H]2[C@H](COc3ccc(NC(=O)C4CCCC4)cc3C(=O)N2C)O1,-0.7
CO[C@@H](C(=O)N(C)C[C@@H]1OCc2ccccc2-c2c(n(C)c3ccccc23)C(=O)N([C@@H](C)CO)C[C@@H]1C)c1ccccc1,-2.6
COc1ccc(NC(=O)N2CC[C@@H]3[C@H]2c2cc(-c4ccc(F)cc4)ccc2N(C)[C@H]3CO)cc1,46.1
CC(C)CC#Cc1ccc([C@@H]2[C@@H](CO)N3CCCCN(C(=O)Nc4ccccc4)C[C@@H]23)cc1,54.9
O=C(C[C@@H]1CC[C@H]2[C@@H](COC[C@H](O)CN2Cc2ccc(Oc3ccccc3)cc2)O1)N1CCc2ccccc2C1,47.6
CN(C)CC(=O)N[C@H]1CC[C@H](CCNC(=O)Nc2ccc(C(F)(F)F)cc2)O[C@H]1CO,-94.2*
CNC(=O)C[C@@H]1CC[C@@H]2[C@@H](COc3ccc(NC(=O)c4cccc(OC)c4)cc3C(=O)N2C)O1,2.6
COc1cc(CN2C[C@@H]3N[C@H](C2)C3c2ccc(-c3ccccc3C)cc2)cc(OC)c1 (some centres undefined),-98.9*
CN(C)C(=O)[C@@H]1[C@@H](CO)[C@@H]2Cn3c(ccc(-c4ccccc4F)c3=O)[C@H]1N2C,-2.1
COc1ccccc1NC(=O)N1C[C@@H]2N[C@H](C1)C2c1ccc(/C=C/c2ccccc2)cc1 (some centres undefined),5.4
O=C(Nc1ccccc1)N1C[C@@H]2N[C@H](C1)C2c1ccc(-c2ccccc2F)cc1 (some centres undefined),39.3
CNC[C@H]1OCCCC[C@H](C)Oc2ccc(NC(=O)CCC(F)(F)F)cc2C(=O)N([C@@H](C)CO)C[C@H]1C,-0.7
COc1ccc(CNC(=O)C[C@H]2C[C@H]3c4cc(NS(=O)(=O)c5ccc(F)cc5)ccc4O[C@H]3[C@H](CO)O2)cc1,-0.3
O=C(c1ccccc1)N1CC[C@@H]2[C@H]1c1cc(-c3ccc(F)cc3)ccc1N[C@@H]2CO,-3.4
CC(=O)N1[C@@H]2Cn3c(ccc(-c4ccc(F)cc4)c3=O)[C@H]1[C@@H](C(=O)N(C)C)[C@@H]2CO,-1.3
Cc1ccccc1-c1ccc(C2[C@@H]3CN(C(=O)Cc4ccccc4)C[C@H]2N3)cc1 (some centres undefined),61.1
O=C(Nc1ccccc1F)N1CCCCN2[C@@H](CO)[C@@H](c3ccc(/C=C/c4ccccc4)cc3)[C@@H]2C1,-96.0*
SMILES,C diff growth
COc1ccc(-c2ccc3c(c2)[C@@H]2[C@@H](CCN2Cc2ccccc2F)[C@H](CO)N3)cc1,18.0
N#Cc1ccc(-c2ccc([C@@H]3[C@@H]4CN(C(=O)Nc5ccc6c(c5)OCO6)C[C@H]3N4)cc2)cc1,22.1
Cc1ccc(-c2ccc([C@H]3[C@H](CO)N4CCCCN(C(=O)Nc5cccc(F)c5)C[C@@H]34)cc2)cc1,-99.1*
CCCN1[C@@H]2c3ccc(-c4ccccc4)c(=O)n3C[C@@H]2[C@@H](CO)[C@@H]1C(=O)OC,4.8
CCCN(C)C[C@H]1OCCCC[C@H](C)Oc2ccc(NS(=O)(=O)c3ccc(F)cc3)cc2C(=O)N([C@@H](C)CO)C[C@@H]1C,11.8
COc1ccc(NC(=O)Nc2ccc3c(c2)C(=O)N([C@@H](C)CO)C[C@H](C)[C@@H](CN(C)Cc2ccccc2)O3)cc1,-3.9
O=C(c1ccc(F)cc1)N1C[C@@H]2N[C@H](C1)C2c1ccc(/C=C/c2ccccc2)cc1 (some centres undefined),-99.2*!
O=C(Nc1ccccc1)N1C[C@@H]2N[C@H](C1)C2c1ccc(-c2ccccc2)cc1 (some centres undefined),62.2
CO[C@H]1CN(C)C(=O)c2cc(NC(=O)Nc3ccc(Cl)cc3)ccc2OC[C@@H](C)NC[C@H]1C,-4.2
CO[C@@H]1CN(C)C(=O)c2cc(NC(=O)Nc3ccc(Cl)cc3)ccc2OC[C@H](C)NC[C@@H]1C,-3.5
COc1ccccc1C#Cc1ccc2c(c1)[C@@H]1[C@@H](CCN1C(=O)c1ccncc1)[C@@H](CO)N2,-94.6*
